Assay results from PubChem BioAssay.
The source made the active and inactive calls.

What was measured:
[1] = tested on: Plasmodium falciparum Sir2 (PF13_0152, Sir2A); test: Plasmodium falciparum Sir2A binding compounds – biochemical, small-molecule microarray, 635 nm fluorescence, primary screen (AID 1098); conditions: fluorescence 635 nm, higher = more signal;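 note: score merges spot fluorescence intensity with its signal-to-noise ratio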
[2] = probe aDKK1 binding to arrayed compounds – biochemical, biotinylated probe, 635/667 nm fluorescence, primary screen (AID 1099); conditions: small-molecule microarray, higher = more signal;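 note: score merges 667nm spot fluorescence with signal to noise across triplicate slides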
[3] = probe aCHRDL2 binding to arrayed compounds – biochemical, biotinylated probe, 635/667 nm fluorescence, primary screen (AID 1100); conditions: small-molecule microarray, higher = more signal
[4] = change in splice reporter luminescence, either direction, cell-based, HEK293, spliceosome inhibition project, primary screen (AID 1101); conditions: HEK293 splicing luciferase reporter, 24 h, higher = more signal, called active from +8 up or from −8 down;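 note: HEK293 cells carrying a splicing-competent luciferase reporter gene; test concentration not given here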
[5] = molecular target: Fibroblast growth factor 10 (Homo sapiens) (UniProt O15520); test: compounds binding fibroblast growth factor 10 – biochemical, small-molecule microarray, 635 nm fluorescence, primary screen (AID 1102); conditions: FGF10 binding, fluorescence 635 nm, higher = more signal
[6] = tested on: glycogen synthase kinase-3 (GSK3A per assay name; protocol says GSK3B); test: compounds binding glycogen synthase kinase-3 – biochemical, small-molecule microarray, 635 nm fluorescence, GSK3A, primary screen (AID 1103); conditions: fluorescence 635 nm, higher = more signal; note: the record names both GSK3A and GSK3B
[7] = molecular target: Epidermal growth factor receptor (Homo sapiens) (UniProt P00533); test: compounds binding epidermal growth factor receptor – biochemical, small-molecule microarray, 635 nm fluorescence, primary screen (AID 1104); conditions: EGFR binding, higher = more signal;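 note: score merges 667 nm emission intensity with spot signal to noise over triplicate slides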
[8] = molecular target: Follistatin-related protein 3 (Homo sapiens) (UniProt O95633); test: compounds binding follistatin-related protein 3 – biochemical, small-molecule microarray, 635 nm fluorescence, primary screen (AID 1105); conditions: FSTL3 binding, higher = more signal;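 note: score merges emission near 667 nm and signal to noise per printed spot across three slides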
[9] = molecular target: Dickkopf-related protein 1 (Homo sapiens) (UniProt O94907); test: small molecules binding DKK1 protein – biochemical, small-molecule microarray, 635 nm fluorescence scan, primary screen (AID 1106); conditions: higher = more signal;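 note: score merges emission near 667 nm with signal to noise over three replicate slides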
[10] = tested on: Inhibin beta A chain (activin A); test: small molecules binding activin A – biochemical, small-molecule microarray, 635 nm fluorescence scan, primary screen (AID 1107); conditions: INHBA, higher = more signal;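 note: mouse activin A protein probed at 4.33 µg/mL on printed slides; score merges bound-protein fluorescence near 667 nm with spot signal-to-noise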
[11] = tested on: Human papillomavirus type 1a protein E7 (residues 44-93); test: small molecules binding HPV E7 44-93 – biochemical, small-molecule microarray, residues 44-93, 635 nm fluorescence, primary screen (AID 1108); conditions: fluorescence 635 nm, higher = more signal;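 note: E7 fragment applied at 1 µg/mL in TBST for 1 h at 4 C; score combines spot fluorescence with its signal to noise ratio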
[12] = hepatitis C replication reporter changes, two-sided – Huh7 cells, luciferase reporter, HCV replication inhibitor project, primary screen (AID 1109); conditions: Huh7 HCV replicon luciferase reporter, 48 h; higher = more signal;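 note: huh7 hepatoma cells harbouring a luciferase neomycin HCV replicon reporter; luciferase luminescence as measure of HCV replicon replication; test concentration not given here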
[13] = molecular target: Left-right determination factor 2 (Homo sapiens) (UniProt O00292); test: small molecules binding LEFTY2 protein – biochemical, small-molecule microarray, 635 nm fluorescence scan, primary screen (AID 1110); conditions: higher = more signal
[14] = molecular target: Calmodulin-1 (Homo sapiens) (UniProt P0DP23); test: small molecules binding calmodulin-1 with EGTA – biochemical, small-molecule microarray, Cy5-labelled CALM1, profiling panel (AID 1111); conditions: Cy5-CALM1 binding fluorescence, higher = more signal;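 note: labelled calmodulin applied in Tris saline Tween buffer holding calcium plus EGTA and DTT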
[15] = molecular target: Calmodulin-1 (Homo sapiens) (UniProt P0DP23); test: small molecules binding Ca-loaded calmodulin-1 – biochemical, small-molecule microarray, Cy5-labelled CALM1, plus calcium, artefact control for SMM control-protein annotation, profiling panel (AID 1112); conditions: Cy5-CALM1 binding fluorescence, higher = more signal;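 note: score merges spot fluorescence with signal to noise from triplicate slides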
[16] = probe aWnt5a binding to arrayed compounds – biochemical, biotinylated probe, 635/667 nm fluorescence, primary screen (AID 1113); conditions: small-molecule microarray, higher = more signal;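 note: score merges 667 nm fluorescence intensity with signal-to-noise per printed feature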
[17] = probe aShh binding to arrayed compounds – biochemical, biotinylated probe, 635/667 nm fluorescence, primary screen (AID 1114); conditions: small-molecule microarray, higher = more signal;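 note: probe is biotin-labelled aShh protein from a stem cell growth factor screen; measures binding of labelled protein to compounds printed on the slide; score merges feature fluorescence at 667 nm with signal-to-noise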
[18] = probe aNog binding to arrayed compounds – biochemical, biotinylated probe, 635/667 nm fluorescence, primary screen (AID 1115); conditions: small-molecule microarray, higher = more signal;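 note: probe is biotinylated aNog protein used at 0.15 µg/mL for 1 h at 4 C; z-score combines 667 nm fluorescence of each spot with its signal to noise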
[19] = molecular target: Torsin-1A-interacting protein 1 (Homo sapiens) (UniProt Q5JTV8); test: compound microarray binding of lysate hLAP1 – cell lysate, small-molecule microarray, COS7 lysate, 635/667 nm fluorescence, primary screen (AID 1116); conditions: 635 nm fluorescence, higher = more signal
[20] = molecular target: Alpha-bungarotoxin (Bungarus multicinctus) (UniProt P60615); test: compounds binding labelled alpha-BTX control protein – biochemical, small-molecule microarray, Alexa647 label, 635/667 nm fluorescence, artefact control for SMM control protein annotation, profiling panel (AID 1117); conditions: alpha-BTX-A647 binding fluorescence, higher = more signal
Alpha-bungarotoxin (Bungarus multicinctus), sequence (P60615 whole entry, looked up): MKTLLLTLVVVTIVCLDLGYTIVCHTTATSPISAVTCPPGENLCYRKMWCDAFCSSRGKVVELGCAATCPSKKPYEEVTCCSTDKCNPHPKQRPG

Fibroblast growth factor 10 (Homo sapiens), sequence (O15520 whole entry, looked up): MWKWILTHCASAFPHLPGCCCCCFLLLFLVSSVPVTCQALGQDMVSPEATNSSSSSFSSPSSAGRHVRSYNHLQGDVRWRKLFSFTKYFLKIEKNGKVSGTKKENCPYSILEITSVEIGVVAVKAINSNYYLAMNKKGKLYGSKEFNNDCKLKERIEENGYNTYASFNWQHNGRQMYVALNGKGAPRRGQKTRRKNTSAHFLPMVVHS
Left-right determination factor 2 (Homo sapiens), sequence (O00292 whole entry, looked up): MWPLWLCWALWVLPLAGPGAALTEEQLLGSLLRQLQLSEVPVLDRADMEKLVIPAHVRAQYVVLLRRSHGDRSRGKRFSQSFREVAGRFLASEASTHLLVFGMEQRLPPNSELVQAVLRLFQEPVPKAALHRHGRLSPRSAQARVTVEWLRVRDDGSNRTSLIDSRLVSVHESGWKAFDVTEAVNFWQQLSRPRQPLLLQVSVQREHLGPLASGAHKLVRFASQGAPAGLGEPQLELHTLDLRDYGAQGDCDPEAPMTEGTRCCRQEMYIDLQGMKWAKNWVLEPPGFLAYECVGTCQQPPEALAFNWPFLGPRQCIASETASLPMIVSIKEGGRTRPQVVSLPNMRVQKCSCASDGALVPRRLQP
Dickkopf-related protein 1 (Homo sapiens), sequence (O94907 whole entry, looked up): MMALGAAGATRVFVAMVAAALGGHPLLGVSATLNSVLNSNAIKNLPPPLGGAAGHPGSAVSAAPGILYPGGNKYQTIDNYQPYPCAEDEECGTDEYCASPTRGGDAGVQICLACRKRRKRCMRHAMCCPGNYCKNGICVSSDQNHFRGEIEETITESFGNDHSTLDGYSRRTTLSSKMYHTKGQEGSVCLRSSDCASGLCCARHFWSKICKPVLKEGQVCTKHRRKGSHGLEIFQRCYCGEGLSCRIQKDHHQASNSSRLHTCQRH
Follistatin-related protein 3 (Homo sapiens), sequence (O95633 whole entry, looked up): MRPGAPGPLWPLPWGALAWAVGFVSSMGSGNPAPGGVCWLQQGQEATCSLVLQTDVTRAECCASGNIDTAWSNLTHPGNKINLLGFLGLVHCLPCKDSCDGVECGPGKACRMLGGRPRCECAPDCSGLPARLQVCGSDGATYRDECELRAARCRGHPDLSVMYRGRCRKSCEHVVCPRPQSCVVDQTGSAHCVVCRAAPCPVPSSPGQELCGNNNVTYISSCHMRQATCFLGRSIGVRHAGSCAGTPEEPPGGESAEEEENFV
Epidermal growth factor receptor (Homo sapiens), sequence (P00533 whole entry, looked up): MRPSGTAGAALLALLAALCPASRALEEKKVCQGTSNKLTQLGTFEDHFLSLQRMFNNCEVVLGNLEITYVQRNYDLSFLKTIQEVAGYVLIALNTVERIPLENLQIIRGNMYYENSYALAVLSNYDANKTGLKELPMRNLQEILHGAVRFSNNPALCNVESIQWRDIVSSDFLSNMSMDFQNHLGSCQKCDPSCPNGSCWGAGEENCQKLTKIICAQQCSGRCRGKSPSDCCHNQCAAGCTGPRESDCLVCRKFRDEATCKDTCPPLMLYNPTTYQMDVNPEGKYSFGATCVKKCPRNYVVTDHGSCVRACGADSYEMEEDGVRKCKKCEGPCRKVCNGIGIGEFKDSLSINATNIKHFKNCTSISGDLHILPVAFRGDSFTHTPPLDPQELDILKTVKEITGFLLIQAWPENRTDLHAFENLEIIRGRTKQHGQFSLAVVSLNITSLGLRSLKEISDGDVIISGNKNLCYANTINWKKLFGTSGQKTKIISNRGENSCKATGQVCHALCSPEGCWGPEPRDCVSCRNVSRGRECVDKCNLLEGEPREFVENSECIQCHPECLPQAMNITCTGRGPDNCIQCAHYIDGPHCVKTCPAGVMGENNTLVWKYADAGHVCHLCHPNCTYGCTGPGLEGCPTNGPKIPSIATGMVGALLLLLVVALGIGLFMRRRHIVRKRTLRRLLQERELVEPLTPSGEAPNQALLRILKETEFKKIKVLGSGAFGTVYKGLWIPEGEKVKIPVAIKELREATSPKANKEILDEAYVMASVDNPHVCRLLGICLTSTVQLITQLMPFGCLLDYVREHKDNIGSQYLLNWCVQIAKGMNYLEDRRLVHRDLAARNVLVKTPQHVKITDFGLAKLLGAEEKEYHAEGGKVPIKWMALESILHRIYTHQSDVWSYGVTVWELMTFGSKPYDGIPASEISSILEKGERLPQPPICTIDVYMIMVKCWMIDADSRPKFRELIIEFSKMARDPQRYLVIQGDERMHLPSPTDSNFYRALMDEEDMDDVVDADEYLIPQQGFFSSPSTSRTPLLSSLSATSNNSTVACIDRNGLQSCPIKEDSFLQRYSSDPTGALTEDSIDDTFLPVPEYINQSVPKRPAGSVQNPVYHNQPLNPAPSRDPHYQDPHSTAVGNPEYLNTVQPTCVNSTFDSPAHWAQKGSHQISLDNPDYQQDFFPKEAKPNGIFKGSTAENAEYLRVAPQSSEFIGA
Torsin-1A-interacting protein 1 (Homo sapiens), sequence (Q5JTV8 whole entry, looked up): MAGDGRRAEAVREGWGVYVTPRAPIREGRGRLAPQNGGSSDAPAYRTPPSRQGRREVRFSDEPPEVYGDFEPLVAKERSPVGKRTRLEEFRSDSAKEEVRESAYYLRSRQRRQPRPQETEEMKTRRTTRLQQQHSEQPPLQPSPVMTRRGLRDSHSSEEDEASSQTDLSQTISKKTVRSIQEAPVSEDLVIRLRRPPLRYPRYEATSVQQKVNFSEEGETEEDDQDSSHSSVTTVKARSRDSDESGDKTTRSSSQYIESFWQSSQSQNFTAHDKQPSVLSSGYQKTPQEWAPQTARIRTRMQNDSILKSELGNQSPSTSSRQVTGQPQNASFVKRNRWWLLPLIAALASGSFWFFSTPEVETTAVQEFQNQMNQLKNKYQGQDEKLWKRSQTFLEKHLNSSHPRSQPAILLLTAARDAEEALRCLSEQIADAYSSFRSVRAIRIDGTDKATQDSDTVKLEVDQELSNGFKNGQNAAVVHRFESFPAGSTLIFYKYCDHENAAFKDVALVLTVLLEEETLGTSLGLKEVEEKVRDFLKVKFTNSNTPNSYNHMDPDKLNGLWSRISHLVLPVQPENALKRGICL

SMILES	composite z-score [1]	composite z-score [2]	composite z-score [3]	z-score [4]	composite z-score [5]	composite z-score [6]	composite z-score [7]	composite z-score [8]	composite z-score [9]	composite z-score [10]	composite z-score [11]	z-score [12]	composite z-score [13]	composite z-score [14]	composite z-score [15]	composite z-score [16]	composite z-score [17]	composite z-score [18]	composite z-score [19]	composite z-score [20]
C[C@@H](c1ccccc1)N1C(=O)[C@H]2[C@H]3[C@H](O)[C@H](O)CC(=NO[C@@H]4O[C@H](CO)[C@@H](O)[C@H](O)[C@H]4O)[C@H]3CC[C@H]2C1=O	0.249	-0.155	-0.546	0.0641 (inactive)	0.559	0.783	0.425	1.03	0.44	0.0882	0.668	-0.087	0.414	-0.222	-0.461	-0.196	0.147	-0.206	0.163	0.556
CON=C[C@@H](NS(=O)(=O)c1ccc(C)cc1)[C@H](C)C=CCC(=O)OC	0.571	-0.26	-0.447	-0.114 (inactive)	0.0529	-0.435	0.314	0.224	0.611	1.33	-0.933	0.604	0.532	-0.654	-1.31	-0.128	0.0756	-0.425	0.22	-0.0634
CON=C1[C@H]2CCn3c(=O)n(-c4ccccc4)c(=O)n3[C@H]2[C@H](O)[C@@H]2O[C@H]12	0.555	-0.198	-0.67	-0.871 (inactive)	0.556	0.81	0.599	0.488	0.332	0.141	0.548	-2.1	0.661	-0.345	-0.536	-0.0445	-0.138	-0.158	-0.501	0.269
CO[C@@H]1COC(=O)[C@H](CCSC)NC(=O)CC=C[C@@H](C)COC(=O)[C@H](C)NC(=O)CC=C[C@H]1C	0.931	-0.34	-0.833	0.0885 (inactive)	0.816	0.856	0.953	1.1	1.19	-0.0263	0.677	-0.62	1.19	-0.886	-1.04	-0.0179	-0.221	-0.0604	-0.185	-0.155
C#CCCCON=C1C[C@@H](O)[C@@H](O)[C@@H]2[C@@H]3C(=O)N(c4cccc(Oc5ccccc5)c4)C(=O)[C@@H]3CC[C@H]12	1.06	-0.406	0.155	-0.558 (inactive)	-0.948	-1.56	-0.356	-0.845	-0.557	-0.69	-0.578	0.18	-0.914	-0.423	0.361	-0.172	-0.138	-0.237	0.441	-0.702
CCCNC(=O)OC[C@H]1O[C@H](CCON=Cc2ccc(C(=O)N3[C@H](c4ccc(C)cc4)[C@@H](C)CC[C@H]3C(=O)OC)cc2)C=C[C@@H]1Oc1ccc(OC)cc1	0.463	-0.186	-0.0627	-0.357 (inactive)	0.523	0.581	0.417	0.355	0.0399	0.446	0.993	-1.85	0.534	0.263	-0.0711	0.111	-0.493	-0.0234	0.943	0.497
CC(CCN1CCCCc2nc(C)c(C)cc21)=NOC[C@@H](O)COCc1ccco1	1.19	-0.286	-1.58	0.44 (inactive)	1.26	1.34	1.74	1.52	2	1.79	-1.68	0.0716	1.61	-1.34	-1.81	-0.129	0.0121	-0.911	0.43	-0.527
CCOC(=O)NN=C1C[C@@H](O)[C@@H](O)[C@@H]2[C@@H]3C(=O)N(c4cccc(Oc5ccccc5)c4)C(=O)[C@@H]3CC[C@H]12	0.424	0.104	-0.566	-0.652 (inactive)	0.518	0.176	0.381	0.455	0.222	0.0233	0.731	0.011	0.404	0.141	-0.141	-0.205	-0.388	-0.304	0.129	0.675
CCOC(=O)[C@H](CC(C)C)NC(=O)CCC1CC(OC(=O)NCc2ccc3c(c2)OCO3)CC2(CCCC(COC(=O)NCC(c3ccccc3)c3ccccc3)O2)O1 (stereo not given in full)	0.517	-0.445	-0.491	0.907 (inactive)	0.685	0.206	-0.519	0.503	0.0925	0.155	0.506	-0.0319	0.426	-0.378	-0.443	-0.169	-0.262	-0.137	0.126	0.443
CCN1C(=O)[C@H]2[C@H]3[C@H](O)[C@H](O)CC(=NO[C@@H](C)c4cn([C@H](CO)Cc5ccccc5)nn4)[C@@H]3CC[C@H]2C1=O	0.774	0.262	-0.426	0.358 (inactive)	0.792	0.92	0.182	1.14	0.692	-1.1	0.696	-0.262	0.636	0.711	-0.209	-0.0403	-0.206	0.111	-0.117	0.889
CCOC(=O)NN=C1C[C@@H](O)[C@@H](O)[C@@H]2[C@@H]3C(=O)N(Cc4ccccc4)C(=O)[C@@H]3CC[C@H]12	0.245	-0.259	-0.301	-1.14 (inactive)	-0.0919	-0.435	0.242	0.0487	0.615	-0.0924	-0.0228	0.47	0.545	0.903	-0.677	-0.0529	-0.0626	-0.158	-0.273	0.405
